Screening data: PubChem, several laboratories
Mdm2-MdmX inh = inhibitors of human Mdm2-MdmX association, primary screen, cell-based, luminescence, split luciferase, SaOS-2, uHTS. Protein Mdm4 (Homo sapiens) + E3 ubiquitin-protein ligase Mdm2 (Homo sapiens), …. SaOS-2 split-luciferase Mdm2/MdmX complementation. inhibition, % at 8 µM. 330,000 tested, 3% active. AID 485346, 2010;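 active means inhibition of at least 50% at 8 µM in the primary screen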
Target sequence (O15151 whole entry, looked up): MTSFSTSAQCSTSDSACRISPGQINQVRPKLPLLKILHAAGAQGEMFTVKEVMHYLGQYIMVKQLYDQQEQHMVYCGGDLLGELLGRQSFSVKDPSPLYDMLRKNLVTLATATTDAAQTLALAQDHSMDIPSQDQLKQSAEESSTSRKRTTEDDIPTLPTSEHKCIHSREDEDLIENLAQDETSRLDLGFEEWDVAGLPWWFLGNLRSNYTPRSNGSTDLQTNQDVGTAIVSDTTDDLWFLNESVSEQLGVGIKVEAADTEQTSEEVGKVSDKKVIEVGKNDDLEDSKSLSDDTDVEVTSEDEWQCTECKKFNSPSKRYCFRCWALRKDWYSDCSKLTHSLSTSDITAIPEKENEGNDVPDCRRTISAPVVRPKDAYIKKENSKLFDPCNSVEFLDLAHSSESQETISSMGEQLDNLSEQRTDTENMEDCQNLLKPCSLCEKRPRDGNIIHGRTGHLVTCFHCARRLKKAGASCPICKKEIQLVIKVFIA
Target sequence (Q00987 whole entry, looked up): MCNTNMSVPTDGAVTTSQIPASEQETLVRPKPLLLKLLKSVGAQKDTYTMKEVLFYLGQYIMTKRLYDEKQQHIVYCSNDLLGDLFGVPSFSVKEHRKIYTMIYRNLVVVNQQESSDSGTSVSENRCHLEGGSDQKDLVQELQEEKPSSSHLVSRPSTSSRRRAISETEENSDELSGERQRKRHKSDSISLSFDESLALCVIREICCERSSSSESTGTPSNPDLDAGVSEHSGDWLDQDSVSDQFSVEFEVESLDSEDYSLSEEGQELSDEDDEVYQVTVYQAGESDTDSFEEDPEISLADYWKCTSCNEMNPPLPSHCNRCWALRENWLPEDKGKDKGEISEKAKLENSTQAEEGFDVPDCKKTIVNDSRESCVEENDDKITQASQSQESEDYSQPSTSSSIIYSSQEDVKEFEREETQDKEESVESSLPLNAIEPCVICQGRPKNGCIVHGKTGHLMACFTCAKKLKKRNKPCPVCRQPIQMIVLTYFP
CSC inhib = cancer stem cell viability inhibitors, primary screen, luminescence; cancer stem cell-like cells viability; AID 2717, 2010; inhibition, % at 7.5 µM; 300,000 tested, 1.1% active; in the data active means inhibition above about 75%; inconclusive means no clear call, values can overlap the other calls; tested in HMLE shEcad cells
Beta cell apopt = inhibitors of cytokine-induced beta cell apoptosis, primary screen, luminescence. INS-1E cytokine-induced death, ATP luminescence, 48 h; percent of positive-control rescue, neutral wells zero. protection from apoptosis, % (no concentration beside the values). 300,000 tested, 0.8% active. AID 435005, 2010;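 active means Every replicate reaches about 75%, or at least half do and their mean reaches it too, limit read from the data; inconclusive means At least half of replicates reach the limit but their mean does not; inactive means Under half of replicates reach the limit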;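 further: 0% = cytokine-treated negative control wells and 100% = positive control rescue; higher means more ATP so stronger rescue from cytokine killing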
Calb FLC = C. albicans growth inhibition with fluconazole, primary screen, CaCi-2 strain, Alamar Blue fluorescence; C. albicans CaCi-2 (fluconazole-resistant clinical isolate) + fluconazole, 48 h; growth inhibition, % (test concentration not listed); 300,000 tested, 0.57% active;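 active means growth inhibition above about 58% in most replicates, limit read from the data, passing the limit was not always enough; inconclusive means exactly half the replicates above a set limit; inactive means most replicates below a set limit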;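 further: all wells also contain fluconazole at 8 µg/ml as a sub-toxic cotreatment; 0% = median of DMSO wells and 100% = median of geldanamycin control wells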
MPTP inh = mitochondrial permeability transition pore inhibitors, primary screen, biochemical, isolated mouse mitochondria, absorbance. AID 602449, 2012. Ca2+ swelling absorbance, 30 min. inhibition, % at 10 µM. 360,000 tested, 1.4% active;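 active means inhibition of 50% or more, scaled per plate between neutral and stimulator controls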;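 further: 0% = DMSO wells given calcium and 100% = 1 mM EGTA wells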
Rh123 counter = fluorescence retest of MPTP screen hits in isolated mitochondria, single concentration. AID 624504, 2012. shares compounds with MPTP inh. inhibition, % at 10 µM. membrane potential, Rhodamine 123 fluorescence. 5,000 tested, 78% active; in the data active means inhibition above about 22%;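 further: 0% = DMSO vehicle and 100% = positive control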
MPTP swell DR = mitochondrial permeability transition pore inhibitors, dose response, biochemical, absorbance, uHTS hits. shares compounds with MPTP inh. isolated mitochondria swelling. IC50, µM. 780 tested, 58% active. AID 651561, 2012; in the data active means IC50 below about 20 µM
MPTP cs DR = fluorescent counter-screen in isolated mitochondria, dose response, counter-screen for MPTP inhibitor project, biochemical, fluorescence, uHTS hits. shares compounds with MPTP inh. isolated mitochondria counterscreen, fluorescence read-out. IC50, µM. 780 tested, 49% active. AID 651564, 2012; in the data active means IC50 below about 80 µM
Numbers without * were called inactive; i = inactive; u = inconclusive; x = not tested or not shown. Most compounds without a hit are left out; they make up all but 4.8% or so of the library.

SMILES	Mdm2-MdmX inh	CSC inhib	Beta cell apopt	Calb FLC	MPTP inh	Rh123 counter	others
COc1ccc(-c2cc(-c3ccccc3)nc(SCC(=O)Nc3ncc(C)s3)c2C#N)cc1	42.4	-1.1	14.8	u	5.7	x
Cc1nc(N2CCN(c3ccccn3)CC2)c2c(C)c(C(=O)N3CCN(c4ccc(F)cc4)CC3)sc2n1	37.7	x	6.2	1.1	0.5	x
N#CCCn1nc(-c2ccc([N+](=O)[O-])cc2)cc1Nc1ccccc1NC(=O)C(F)(F)F	11.2	-8.5	-6.0	4.8	92.9*	91.4*
Cc1cccc(C)c1NC(=O)c1cc(S(=O)(=O)N2CCc3ccccc32)cn1C	23.7	-7.7	1.8	-15.1	-1.0	x
Cc1ccc(-n2cc(C(=O)c3cc(Cl)ccc3O)cc(C#N)c2=O)cc1	-1.3	-14.2	6.7	5.6	93.2*	83.7*
N#Cc1cccc(C#N)c1Oc1ccc(S(=O)(=O)Nc2ccccc2)cc1	25.5	-2.3	-6.7	5.9	53.9*	15.5	MPTP swell DR=i;MPTP cs DR=29.9*
COc1cc(S(=O)(=O)Nc2ccc3nc(C)sc3c2)ccc1NC(C)=O	25.2	7.5	-0.2	x	68.4*	86.3*
Clc1ccc(/C=C/c2nc3ccccc3[nH]2)c(Cl)c1	-56.0	-17.9	44.7	55.4	86.2*	79.4*
Cc1nc(SCc2nc3ccccc3[nH]2)c2oc3ccccc3c2n1	34.8	3.4	5.4	27.8	-0.5	x
O=C(O)CCC(=O)N1N=C(c2ccc(Br)cc2)CC1c1cccs1 (stereo not given)	-32.4	6.2	-3.3	27.7	81.3*	3.0	MPTP swell DR=>100;MPTP cs DR=>80
O=C(Nc1ccc(N2CCN(C(=O)c3cccs3)CC2)cc1)c1ccco1	5.4	-1.9	4.9	-0.4	-0.8	x
FC(F)(F)c1nc(N2CCCC2)ncc1-c1nnnn1-c1ccccc1	8.0	x	21.3	4.0	73.4*	65.4*
C=CC[C@H](CC(=O)N(CCO)Cc1ccccc1)C(=O)N[C@@H](COC(=O)[C@@H](CC=C)CC(=O)OC(C)(C)C)Cc1c[nH]c2ccccc12	48.9	x	5.6	x	0.6	x
COCCNC(=O)c1ccc(N2CC3CC(C2)c2cccc(=O)n2C3)c(NC(=O)c2ccccc2Br)c1 (stereo not given)	x	x	x	x	-0.3	x
Cc1nnc(NC(=O)CCS(=O)(=O)c2ccccc2)s1	31.9	-5.6	-11.4	-8.1	-0.3	x
N#CCCn1nc(-c2ccc(Cl)cc2)cc1Nc1ccccc1NC(=O)C(F)(F)F	24.0	3.1	-1.8	29.0	2.7	x
Cc1ccccc1Nc1nc(N)nc(CSc2nc3ccccc3c(=O)n2C)n1	31.6	14.1	21.7	1.3	57.2*	22.1*
COc1ccccc1C1CCN(c2cc(O)ccc2[N+](=O)[O-])CC1	-6.3	18.8	0.3	-0.8	86.1*	78.4*
Cc1onc(-c2ccccc2Cl)c1C(=O)N1CCN(c2ccccc2)CC1	5.6	4.4	-6.4	6.5	0.1	x
O=C(CNc1cccc(F)c1)Nc1cccc(S(=O)(=O)N2CCCCC2)c1	12.1	x	x	x	-2.8	x
Cc1nc(N2CCC(C)CC2)c2c(C)c(C(=O)Nc3ccc(C)c(F)c3)sc2n1	14.7	x	10.4	2.3	44.4	x
N#Cc1cccc(NC(=O)c2cc(C3CCCCN3C(=O)CCCc3ccccc3)on2)c1 (stereo not given)	x	x	x	x	2.1	x
Cc1ccc2c(c1)-c1c(ssc1=S)C(C)(C)N2C(=O)CSc1nncn1C	4.7	8.7	2.0	-4.6	-6.6	x
CC(=O)c1c(C)[nH]c(C(=O)OCc2ccc(F)cc2Cl)c1C	21.1	-1.7	37.1	6.3	78.1*	68.6*
C=CCNC(=O)c1c(Cl)cnn1-c1ccc(C)cc1	-76.1	-9.3	3.7	6.0	0.2	x
SMILES	Mdm2-MdmX inh	CSC inhib	Beta cell apopt	Calb FLC	MPTP inh	Rh123 counter	others
COc1cccc(/C=C/c2nc3c(cnn3-c3ccccc3)c(=O)[nH]2)c1	40.6	18.1	2.8	-4.3	3.2	x
O=C(CS(=O)(=O)c1ccccc1)Nc1nnc(C(F)(F)F)s1	32.2	1.3	-0.2	1.1	1.4	x
Cc1ccccc1NC(=O)c1sc(NC(=O)COc2ccccc2)c(C#N)c1C	16.6	-6.6	17.3	-3.5	54.2*	75.4*
CC(=O)c1c(C)[nH]c(C(=O)OCC(=O)Nc2sc3c(c2C#N)CCC(C)C3)c1C (stereo not given)	36.5	9.2	10.6	6.1	105.4*	88.8*
CC(C)N(C)c1ncnc2c1ncn2[C@H]1CN(C2CCCC2)C[C@@H](CO)O1	x	x	x	x	0.0	x
CSc1ccc(CN2CCC2(C)C(=O)NC2CCc3ccccc32)cc1 (stereo not given)	x	x	x	x	3.3	x
CC(C)(C)CC(C)(C)SSc1n[nH]c(=S)s1	x	x	x	x	51.0*	36.7*
O=C(Cc1c[nH]c2ccccc12)N/N=C/c1ccccc1O	10.7	24.2	7.8	2.5	0.7	x
CCCCn1nnnc1C(c1ccccc1)N1CCN(c2ccccn2)CC1 (stereo not given)	x	x	x	x	1.0	x
CC(O)(c1ccncc1)c1nc(-c2cccc(C(F)(F)F)c2)cs1 (stereo not given)	x	x	x	x	90.5*	96.2*
O=C(NC1CCN(Cc2ccccc2)C1)c1cc(COc2ccc(F)cc2F)on1 (stereo not given)	11.0	-6.2	20.3	16.9	-0.5	x
Fc1ccccc1NC(=S)Nc1ccc(Br)cc1	-8.6	-10.0	-5.3	-16.9	97.0*	94.8*
O=C(c1ccccc1)c1ccc(OCCOCCN2CCN(Cc3ccccc3)CC2)cc1	15.2	24.4	0.0	-18.1	83.5*	10.4	MPTP swell DR=18.2*;MPTP cs DR=27.2*
N#C/C(=C\c1ccc(O)c([N+](=O)[O-])c1)c1nc2ccccc2s1	x	x	x	u	91.2*	63.8*
Cc1ccc(S(=O)(=O)Nc2ccc(N=Nc3ccc(O)cc3)cc2)cc1	-10.2	36.3	-2.9	-30.8	55.7*	42.7*
COCCn1c(C)cc(C(=O)COC(=O)c2cccnc2SC)c1C	-11.1	-9.6	11.3	x	-0.1	x
CC(C)(C)S(=O)(=O)/C(C#N)=N/Nc1ccc(Cl)cc1	20.7	25.5	48.1	48.2	91.7*	87.4*
